Among the data in PubChem BioAssay (NCATS) are Potency and outcome values, retold here.

Inconclusive results are not listed. Where a call stands in place of a potency, no number is given. Activity calls are given as the source filed them. Calls come from the whole dose curve; as a rule, active = well fitted inhibition curve with a large enough effect; inconclusive = small, poorly fitted or top-dose-only effect; inactive = flat fitted curve, though single readings scatter.

In the assay the test system is CRL-7250. Kind of assay: qHTS assay to identify novel small-molecules to repurpose for Merkel cell carcinoma treatment (AID 1296009). Note: nearly all actives have a fitted effect of over 60% in size. As to conditions: MCC and control cell lines, CellTiter-Glo viability, 72 h; series mostly up to 92 µM. In outline:
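CellTiter-Glo luminescence after 72 hr compound exposure at 37 degree celsius gave cell viability. Libraries NPC and MIPE were run as 8- and 11-point dose responses; RLUs normalized to DMSO (negative) and no-cell (cytotoxicity) controls.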
Background: qHTS replaces the single test concentration by a dilution series.
As to `CO[C@H]1O[C@@H]2O[C@@]3(C)CCC4[C@H](C)CCC([C@H]1C)[C@]42OO3` (some centres not stated), the Potency entry is “inactive”. Take `NC(=O)NCCCC(NC(=O)Cc1ccccc1)C(=O)O` (configuration not stated): the Potency entry was “inactive”. Take `O=C(O)Cc1nn(Cc2nc3cc(C(F)(F)F)ccc3s2)c(=O)c2nccnc12`: the Potency result was “inactive”. Regarding `O=C(NC1CCN(CC(F)(F)F)CC1)c1ccc(-c2cccc(F)c2)nc1`, the Potency result is “inactive”. In the case of `C=C1C2(CCC(=O)OC2(C)C)CC(OC(=O)/C(C)=C/C)C2(C)C13OC14C(=O)OC(C)(C(=O)C12C(=O)OC4C)C3OC(C)=O` (configuration not stated), the Potency entry is “inactive”.

As to `O=S(=O)(c1ccccc1)N(CC(F)(F)F)c1ccc(C(O)(C(F)(F)F)C(F)(F)F)cc1`, the Potency entry was “inactive”.

As for `CC#C[C@@H](CC(=O)O)c1ccc(OCc2ccc(CN3CCC4(C=Cc5ccccc54)CC3)s2)cc1`, the Potency result was “inactive”. Turning to `N#Cc1c[nH]c2c(C(=O)N3CCN(CCc4ccc(F)cc4)CC3)cccc12`, the Potency result is “inactive”.

As for `CC(C)CC(=O)n1cc(C(N)=O)c(=O)cc1C(O)c1ccccc1` (configuration not stated), the Potency entry was “inactive”. Consider `CCC(CC)C(=O)Nc1sc2c(c1C#N)CCC(C(C)(C)CC)C2` (configuration not stated), for which the Potency entry is “inactive”. With `COc1cc(C2Oc3c(OC)cc(CCCO)cc3C2CO)ccc1O[C@H]1O[C@H](C)[C@@H](O)[C@H](O)[C@@H]1O` (some centres not stated), the Potency result is “inactive”. On to `C[C@@H]1O[C@@H](O[C@H]2[C@H](O[C@H]3[C@H](O[C@H]4CC[C@@]5(C=O)C(CC[C@]6(C)C5CC=C5C7CC(C)(C)C[C@@H](O)[C@]7(C)CC[C@]56C)C4(C)C)O[C@H](C(=O)O)[C@@H](O)[C@@H]3O)OC[C@@H](O)[C@@H]2O)[C@H](O)[C@H](O)[C@H]1O` (some centres not stated), for which the outcome was “inactive [at 9.27 µM]”. As for `CCN[C@@H]1C[C@H](N)[C@@H](O[C@H]2OC(CN)=CC[C@H]2N)[C@H](O)[C@H]1O[C@H]1OC[C@](C)(O)[C@H](NC)[C@H]1O`, the Potency result is “inactive”. Still for that read-out and setting: then `Cc1ncc([N+](=O)[O-])n1CC(O)CN1CCOCC1` (configuration not stated), with “inactive”. On to `COc1cc(/C=C/C(=O)O[C@H]2[C@H](O)[C@@H](CO)O[C@@]2(CO)O[C@H]2O[C@H](COC(=O)c3ccc(O)cc3)[C@@H](O)[C@H](O)[C@H]2O)cc(OC)c1OC`, for which the Potency result is “inactive”. Take `CC1CCCCCCCc2cc(O)cc(O)c2C(=O)O1` (configuration not stated): the Potency entry is “inactive”. Regarding `O=C(NCCCN1CCC2(CC1)OCc1ccccc12)[C@H]1CCCN1Cc1ccccc1`, the Potency entry is “inactive”. `O=C(Nc1ccccc1C(=O)NC1CCCCNC1=O)c1cc2ccccc2s1` (configuration not stated): the Potency entry was “inactive”. `COc1c2c(c(C)c3c1C(=O)OC3)OC1(C)CC(O)C34OC(O)(CCC3(C)C1C2)OC4(C)C` (configuration not stated): the Potency result was “inactive”. On the same count and under the same terms, then `COc1cc(C(CO)C(OC2OC(CO)C(O)C(O)C2O)c2ccc(O)c(OC)c2)ccc1O` (configuration not stated), with “inactive”; and `COc1ccc(C2=CC(=O)OC2Cc2ccc(O)cc2)c(O)c1` (configuration not stated), with “inactive”.

Regarding `C[C@]12CCC(=O)C=C1[C@@H](O)C[C@@H]1[C@@H]2[C@@H](O)C[C@@]2(C)[C@H]1CC[C@]2(O)C(=O)CO`, the Potency result is “inactive”. With `CC(=O)O[C@@H]1[C@@H](OC(=O)/C=C/c2ccccc2)[C@@H](OC(C)=O)[C@H](O[C@H]2[C@@H]3C=CO[C@@H](O[C@@H]4O[C@H](CO)[C@@H](O)[C@H](O)[C@H]4O)[C@@H]3[C@@]3(CO)O[C@@H]23)O[C@H]1C`, the Potency result was “inactive”.

`O=S(=O)(NC1CCC(c2cc(F)ccc2F)(S(=O)(=O)c2ccc(Cl)cc2)CC1)C(F)(F)F` (configuration not stated): the Potency entry was “inactive”. On to `CC12CCC(=O)C=C1C(O)CC1C2C(O)CC2(C)C1CC[C@]2(O)C(=O)CO` (some centres not stated), for which the outcome is “inactive [at 9.27 µM]”. For the compound `C[C@H](NC(c1cccc(C[P+](=O)O)c1)[C@H](C)O)c1ccc(Cl)c(Cl)c1` (some centres not stated), the Potency result was “inactive”. On to `COC1=Cc2c(nc3n(c2=O)C(C)C(=O)NC3(O)C(C)C)OC=C1` (configuration not stated), for which the Potency result is “inactive”. On to `CC1(C)CC[C@@]2(C(=O)O[C@@H]3O[C@H](CO)[C@@H](O)[C@H](O)[C@H]3O)C(C1)C1=CCC3[C@@]4(C)CC[C@@H](O[C@@H]5O[C@H](C(=O)O)[C@@H](O[C@@H]6OC[C@@H](O)[C@H](O)[C@H]6O)[C@H](O[C@@H]6OC[C@](O)(CO)[C@H]6O)[C@H]5O)C(C)(C)C4CC[C@@]3(C)[C@]1(C)C[C@H]2O` (some centres not stated), for which the outcome was “inactive [at 9.27 µM]”. As for `CCc1cc(CC[C@]2(C3CCCC3)CC(O)=C(Cc3nc4nc(C)cc(C)n4n3)C(=O)O2)cc(CC)n1`, the Potency result was “inactive”. Consider `CC1CCC2(C(=O)OC3OC(COC4OC(CO)C(O)C(O)C4O)C(O)C(O)C3O)CCC3(C)C(=CCC4C5(C)CCC(O)C(C)(C(=O)O)C5CCC43C)C2C1(C)O` (configuration not stated), for which the outcome is “inactive [at 9.27 µM]”. Consider `C=Cc1cc2oc(-c3ccc(O)c(F)c3)nc2cc1O`, for which the Potency entry was “inactive”. On to `CC1(CO)CC[C@]2(C(=O)O[C@@H]3O[C@H](CO)[C@@H](O)[C@H](O)[C@H]3O)CC[C@]3(C)C(=CCC4[C@@]5(C)C[C@H](O)[C@H](O[C@@H]6OC[C@@H](O)[C@H](O)[C@H]6O)[C@@](C)(CO)C5CC[C@]43C)C2C1` (some centres not stated), for which the outcome is “inactive [at 9.27 µM]”.
